Source: ChEMBL document CHEMBL2218924, “A broad activity screen in support of a chemogenomic map for kinase signalling research and drug discovery” (Biochem J, 2013)

Each compound was assayed against PAS domain-containing serine/threonine-protein kinase (Homo sapiens) (UniProt Q96RG2). Details: at 1 µM.
Chain of PAS domain-containing serine/threonine-protein kinase (Homo sapiens) (Q96RG2 whole entry, the tested form may be a part): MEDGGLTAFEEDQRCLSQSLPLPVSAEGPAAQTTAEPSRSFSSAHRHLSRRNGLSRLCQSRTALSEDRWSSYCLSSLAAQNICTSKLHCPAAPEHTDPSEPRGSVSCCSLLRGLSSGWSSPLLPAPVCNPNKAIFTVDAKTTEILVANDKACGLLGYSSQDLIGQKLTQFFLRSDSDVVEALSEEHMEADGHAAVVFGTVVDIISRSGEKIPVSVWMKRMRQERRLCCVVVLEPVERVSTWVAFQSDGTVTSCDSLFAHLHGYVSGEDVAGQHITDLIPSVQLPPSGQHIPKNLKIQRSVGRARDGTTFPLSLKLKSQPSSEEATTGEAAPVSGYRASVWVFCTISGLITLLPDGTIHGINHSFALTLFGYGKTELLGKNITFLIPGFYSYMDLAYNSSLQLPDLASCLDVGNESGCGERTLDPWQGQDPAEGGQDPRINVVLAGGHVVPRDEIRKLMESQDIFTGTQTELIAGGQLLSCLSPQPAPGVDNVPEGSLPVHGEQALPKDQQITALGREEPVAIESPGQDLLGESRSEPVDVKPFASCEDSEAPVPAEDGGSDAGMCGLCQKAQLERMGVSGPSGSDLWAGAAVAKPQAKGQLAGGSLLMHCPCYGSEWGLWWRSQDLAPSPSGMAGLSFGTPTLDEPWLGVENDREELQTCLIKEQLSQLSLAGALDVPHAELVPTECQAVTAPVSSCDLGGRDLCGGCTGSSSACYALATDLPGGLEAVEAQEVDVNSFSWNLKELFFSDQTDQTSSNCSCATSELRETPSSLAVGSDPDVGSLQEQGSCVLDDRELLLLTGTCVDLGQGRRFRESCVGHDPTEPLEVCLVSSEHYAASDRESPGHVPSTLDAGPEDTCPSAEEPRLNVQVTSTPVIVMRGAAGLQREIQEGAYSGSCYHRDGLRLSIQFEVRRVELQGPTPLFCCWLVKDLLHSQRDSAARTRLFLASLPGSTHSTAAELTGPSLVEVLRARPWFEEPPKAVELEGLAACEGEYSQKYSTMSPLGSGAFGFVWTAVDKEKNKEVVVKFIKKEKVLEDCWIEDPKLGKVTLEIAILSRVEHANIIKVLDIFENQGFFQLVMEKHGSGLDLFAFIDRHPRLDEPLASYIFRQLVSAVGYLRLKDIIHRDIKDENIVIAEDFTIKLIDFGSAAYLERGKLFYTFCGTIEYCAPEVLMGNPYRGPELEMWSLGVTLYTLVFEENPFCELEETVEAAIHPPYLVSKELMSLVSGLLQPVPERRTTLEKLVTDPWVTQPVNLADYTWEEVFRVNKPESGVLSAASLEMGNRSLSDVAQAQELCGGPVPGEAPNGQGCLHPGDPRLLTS

SMILES	residual activity [%]
Nc1nccc(-c2c(-c3ccc(F)cc3)ncn2C2CCNCC2)n1	129
O=C(O)c1ccc2c3c1cccc3c(=O)n1c3ccccc3nc21	111
O=c1c2ccccc2[nH]c(=S)n1CCN1CCC(=C(c2ccc(F)cc2)c2ccc(F)cc2)CC1	85
CCOC(=O)c1c(C)[nH]c(/C=C2\C(=O)Nc3ccccc32)c1C	93
O=C(NC(NC(=S)Nc1ccc(F)c([N+](=O)[O-])c1)C(Cl)(Cl)Cl)C(c1ccccc1)c1ccccc1 (centres undefined)	103
c1ccc(-c2n[nH]cc2-c2ccnc3ccccc23)nc1	95
COc1cc2ncnc(Nc3ccc(O)c(Br)c3)c2cc1OC	73
O=C1c2ccccc2-[n+]2ccc3c([nH]c4ccccc43)c21	147
O=C1NC(=O)c2c1c1c3ccccc3[nH]c1c1[nH]c3cc(Br)ccc3c21	89
COc1cc2nccc(Oc3ccc(NC(=O)Nc4cc(C)on4)c(Cl)c3)c2cc1OC	100
c1ccc(-c2cnc(Nc3ccc(OCCN4CCCC4)cc3)s2)cc1	81
O=C1NC(=O)C(c2c[nH]c3ccccc23)=C1c1c[nH]c2ccccc12	81
O=C1Nc2ccc(Cl)cc2/C1=C/c1cc(Cl)c(O)c(Cl)c1	111
Oc1n[nH]c2nnc(-c3c(-c4ccccc4)nn4ccccc34)cc12	100
O=C1C(Cl)=C(N2C(=O)CCC2=O)C(=O)c2ccccc21	100
CC#CC(=O)Nc1cc2c(Nc3ccc(F)c(Cl)c3)ncnc2cn1	101
Cn1cnc2cc3c(Nc4cccc(Br)c4)ncnc3cc21	82
O=S(=O)(NCCNC/C=C/c1ccc(Br)cc1)c1cccc2cnccc12	141
CSc1nc(-c2ccc(F)cc2)c(-c2ccnc(NC(C)c3ccccc3)c2)[nH]1 (centres undefined)	95
C[C@@H](N)[C@H]1CC[C@H](C(=O)Nc2ccncc2)CC1	82

SMILES	residual activity [%]
CN([C@@H](Cc1ccc(OS(=O)(=O)c2cccc3cnccc23)cc1)C(=O)N1CCN(c2ccccc2)CC1)S(=O)(=O)c1cccc2cnccc12	79
CCCC(=O)Oc1ccc2[nH]c(C(=O)c3cc4ccccc4[nH]3)cc2c1	122
COc1cc2ncc(-c3ccccc3)nc2cc1OC	90
CC(C)(C)n1nc(Cc2cccc3ccccc23)c2c(N)ncnc21	116
Nc1n[nH]c2nnc(-c3c(-c4ccccc4)nn4ccccc34)cc12	104
O=C1Nc2ccccc2/C1=C1/Nc2ccccc2/C1=N\OCCC(O)CO (centres undefined)	140
COc1ccc(C(=O)Nc2sc3c(c2C(N)=O)CCCC3)cc1OC	95
c1ccc2c(-c3ccncc3)c[nH]c2c1	99
COc1cc2ncnc(Nc3ccc(NC(=O)c4ccccc4)cc3)c2cc1OC	133
O=C(O)/C=C/c1cc(Br)c(Br)c(Br)c1Br	63
Nc1ncnc2[nH]nc(Nc3ccc(F)cc3)c12	92
c1ccc(-c2n[nH]c3c2oc2ccccc23)cc1	130
N#C/C(=C(\N)Sc1ccc(N)cc1)c1ccccc1C(F)(F)F	122
Nc1ccc2ncnc(NCCc3ccc(Oc4ccccc4)cc3)c2c1	107
Cc1nc(-c2ccccc2)c(-c2ccncc2)o1	128
Cc1cc(Nc2nc(-c3ccccc3)nc3ccccc23)n[nH]1	108
CCN(CC)CCCCN1c2ccccc2Oc2ccc(Cl)cc21	88
O=Nc1c(-c2c(O)[nH]c3ccccc23)[nH]c2ccccc12	112
COc1ccc(Cl)cc1NC(=O)Nc1cc(C)nc2ccccc12	98
